Test results taken from PubChem BioAssay (Tox21).
Records with an inconclusive call do not appear. The source made the active and inactive calls. The call rests on the fitted dose curve; in most records, active means well fitted curve in the direction sought with a large enough effect in the repeat runs; inconclusive means weak or mixed curves; inactive means no such curve, though single readings can be large; an effect the other way counts as inactive or inconclusive.

Key:
[1] = A CellTox Green Cytotoxicity Assay to monitor cytotoxicity in HepG2 cells - 8 hour (AID 1224890); further: nearly all actives have a fitted effect of over 45% in size
How it was run: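 Using 1536-well format, dye-containing HepG2 suspension was seeded, allowed 5 h at 37 C/5% CO2, dosed by pintool with compounds, positive and negative controls, and imaged for fluorescence across 40 h.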

[2] = qHTS assay to identify small molecule antagonists of the estrogen receptor alpha (ER-alpha) signaling pathway using the BG1 cell line in the presence of 0.1 nM 17-beta-estradiol - cell viability counter screen (AID 1259241); further: nearly all actives have a fitted effect of over 40% in size
How it was run: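 Live-cell protease activity (CellTiter-Fluor fluorescence, 30 min) was read in the same wells after VM7Luc4E2 cells had been exposed to compounds with 0.1 nM 17beta-estradiol for 22 hr at 37C.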

[3] = qHTS assay to identify small molecule antagonists of the androgen receptor (AR) signaling pathway using the MDA cell line in the presence of 0.5 nM R1881 - cell viability counter screen (AID 1259242); further: nearly all actives have a fitted effect of over 45% in size
How it was run: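 Viability of MDA-kb2 cells was multiplexed with the luciferase AR readout; after 16 hr with compounds and R1881 at 0.5 nM final, CellTiter-Fluor fluorescence was recorded.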

[4] = molecular target: Estrogen receptor (Homo sapiens) (UniProt P03372); test: qHTS assay to identify small molecule antagonists of the estrogen receptor alpha (ER-alpha) signaling pathway using the BG1 cell line in the presence of 0.1 nM 17-beta-estradiol (AID 1259244); further: nearly all actives have a fitted effect of over 50% in size
How it was run: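 Estradiol at 0.1 nM (final) stimulates the endogenous ER-alpha of VM7Luc4E2 cells carrying an ERE-driven luciferase; compounds are co-incubated 22 h at 37C and luciferase output quantified by luminescence.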

[5] = qHTS assay to identify small molecule HDAC inhibitors (AID 1259364);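 further: wild-type HCT-116 cells with endogenous class I/II HDAC activity; top concentration of the series differs between compounds; nearly all actives have a fitted effect of over 45% in size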
How it was run: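 Read-out: luminescence of HDAC-Glo I/II reagent, 30 min RT, reflecting class I/II deacetylase activity in whole HCT-116 cells pre-exposed 2 h to DMSO-dissolved compounds.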

[6] = qHTS assay to identify small molecule HDAC inhibitors - cell viability counter screen (AID 1259365); further: series mostly up to about 92 µM; nearly all actives have a fitted effect of over 50% in size
How it was run: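 HCT-116 (wild type), 1,500 cells/well, overnight 37C/5% CO2; compound in DMSO 2hr; CellTiter-Glo 30min RT; luminescence read.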

[7] = qHTS assay to identify small molecule agonists of the sonic hedgehog signaling (Shh) pathway - cell viability counter screen (AID 1259366); further: nearly all actives have a fitted effect of over 50% in size
How it was run: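 CellTiter-Fluor fluorescence read-out, 1 hr at 37C, added after 23hr compound exposure. Cells: 3T3 Gli1-Luc, an NIH/3T3 clone with stably integrated Gli1-Luc reporter, plated 4hr before compound.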

[8] = qHTS assay to identify small molecule antagonists of the sonic hedgehog signaling (Shh) pathway - cell viability counter screen (AID 1259367); further: nearly all actives have a fitted effect of over 55% in size
How it was run: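 NIH/3T3-derived Gli1-Luc reporter cells (2,000 per well) rested 4 hr at 37 C, then received DMSO compounds plus conditioned medium. After 23 hr of treatment, CellTiter-Fluor was added for 1 hr at 37C and fluorescence read.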

Measured: Potency

Chain of Estrogen receptor (Homo sapiens) (P03372 whole entry, looked up): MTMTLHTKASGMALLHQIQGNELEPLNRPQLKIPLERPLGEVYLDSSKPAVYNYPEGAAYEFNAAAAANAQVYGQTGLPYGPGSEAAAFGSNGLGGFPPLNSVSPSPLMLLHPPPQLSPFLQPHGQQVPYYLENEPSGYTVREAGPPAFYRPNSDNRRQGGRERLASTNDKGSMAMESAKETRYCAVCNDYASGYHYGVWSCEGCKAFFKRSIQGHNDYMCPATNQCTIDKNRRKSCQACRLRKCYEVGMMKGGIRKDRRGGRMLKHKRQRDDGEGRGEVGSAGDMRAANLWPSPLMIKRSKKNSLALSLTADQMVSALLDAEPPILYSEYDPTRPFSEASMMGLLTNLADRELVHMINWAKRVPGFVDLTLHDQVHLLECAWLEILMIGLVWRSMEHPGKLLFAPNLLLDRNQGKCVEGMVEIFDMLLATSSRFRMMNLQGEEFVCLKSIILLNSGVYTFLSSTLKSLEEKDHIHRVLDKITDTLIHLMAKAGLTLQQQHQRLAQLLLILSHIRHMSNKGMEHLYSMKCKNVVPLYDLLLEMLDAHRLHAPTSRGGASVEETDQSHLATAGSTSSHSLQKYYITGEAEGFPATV

O=C(OCCN1CCOCC1)c1cccnc1Nc1cccc(C(F)(F)F)c1
inactive: all assays above

C=CC(=O)OCCCCCCCCCC
inactive: all assays above

SCCOCCOCCS
inactive: all assays above

CCC(CC)C(=O)O
inactive: all assays above

CCCC(=O)OCc1ccccc1
not listed: [5]
inactive: all other assays above

COC(=O)c1cc(Cl)ccc1[N+](=O)[O-]
not listed: [5]
inactive: all other assays above

CCc1ccc(C(=O)C(C)CN2CCCCC2)cc1 (centres undefined)
not listed: [4]
inactive: all other assays above

C=C[Si]1(C)O[Si](C)(C=C)O[Si](C)(C=C)O[Si](C)(C=C)O1 (centres undefined)
not listed: [4] | [8]
inactive: all other assays above
